Source: PubChem BioAssay (several laboratories)
A selection: hits, their analogues and other compounds. The true share with any hit is near 1.5%.
FXIIa mix inh: blocks human factor XIIa in pooled compound mixtures; purified FXIIa, fluorogenic substrate; inhibition, % at 5 µM; actives 0.2% (n = 62,000);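 note: 0% = enzyme without compound and 100% = no enzyme blank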
Target sequence (P00748 20-372 limits assumed): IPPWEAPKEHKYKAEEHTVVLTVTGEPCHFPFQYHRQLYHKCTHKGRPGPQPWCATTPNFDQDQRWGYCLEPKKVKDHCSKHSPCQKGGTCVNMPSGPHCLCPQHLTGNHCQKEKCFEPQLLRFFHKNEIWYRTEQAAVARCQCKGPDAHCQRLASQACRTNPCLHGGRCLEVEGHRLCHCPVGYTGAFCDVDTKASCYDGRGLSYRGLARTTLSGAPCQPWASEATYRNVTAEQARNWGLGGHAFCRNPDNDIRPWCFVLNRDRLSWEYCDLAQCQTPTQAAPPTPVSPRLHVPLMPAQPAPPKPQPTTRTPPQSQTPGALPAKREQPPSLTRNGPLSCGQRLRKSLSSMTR
Target sequence (P00748 373-615 limits assumed): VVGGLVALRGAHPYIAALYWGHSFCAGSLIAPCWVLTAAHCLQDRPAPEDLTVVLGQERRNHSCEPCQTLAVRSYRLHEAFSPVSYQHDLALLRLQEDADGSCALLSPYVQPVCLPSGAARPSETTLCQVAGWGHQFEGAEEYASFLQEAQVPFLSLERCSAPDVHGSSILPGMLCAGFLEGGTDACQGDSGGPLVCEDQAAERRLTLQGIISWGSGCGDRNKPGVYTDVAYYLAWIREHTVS
SKBR3 24h inh: SK-BR-3 proliferation inhibitors | SK-BR-3 viability, CellTiter-Glo ATP luminescence, 24 h; active compounds read low | viability, % at 10 µM | actives 0.47% (n = 41,000) | AID 847;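 active = viability at or below the median of all test compounds minus 3 SD, in both replicates if run twice, cut at about 45% in these data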;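 note: 100% = median untreated cell wells and 0% = median positive control drug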
FXIa mix inh: blocks human factor XIa in pooled compound mixtures | P03951 | purified FXIa, fluorogenic substrate | inhibition, % at 5 µM | actives 0.19% (n = 62,000);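 note: each value is inhibition by a whole ten-compound pool holding the compound; 0% = enzyme with no mixture and 100% = wells lacking enzyme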
C1s block: blocks human complement C1s protease activity; P09871; purified C1s, fluorogenic AMC substrate, pooled mixtures; mean inhibition % of two 10-compound mixtures (active compounds read high), % at 5 µM (by protocol); actives 0.16% (n = 62,000);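 active = inhibition above 20% in each of the two 10-compound mixture wells holding the compound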;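 note: 0% = enzyme wells lacking compound mixture and 100% = no-enzyme blank wells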
Cathepsin G inh: blocks human cathepsin G enzyme activity. P08311. actives 0.2% (n = 62,000). AID 581. inhibition, % at 5 µM (by protocol). purified enzyme, AMC-tetrapeptide fluorescence, pooled mixtures;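 active = inhibition above 20% in each of the two mixture wells holding the compound; inactive = inhibition of 20% or less in either well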;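 note: 0% = enzyme control without mixture and 100% = blank lacking enzyme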
Her2 expr inh: lowers expression of human Her2 kinase. SKBR-3 HER2 protein level, AlphaScreen, 18-24 h; active compounds read low. actives 0.69% (n = 65,000). HER2 level % of control, % at 10 µM;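 active = HER2 level under 5% of the carrier-only control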;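 note: 100% = DMSO carrier and 0% = 500 nM PU-H71 HSP90 inhibitor; lower value means stronger loss of Her2 protein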
Active calls of the source: *; · = not tested or not shown. Cut-off read from the data, not from the text of the source, unless noted: active = inhibition above about 20% (passing the limit was not always enough); inactive = the rest.

SMILES	FXIIa mix inh	SKBR3 24h inh	FXIa mix inh	C1s block	Cathepsin G inh	Her2 expr inh
Cc1ccc(NC(=O)CCn2nc(C)cc2C)c(C)c1	-19	79	4	5	10	77
COc1ccc(OCCn2c(NC(=O)c3ccco3)nc3ccccc32)cc1	7	89	7	-4	-2	59
COc1ccccc1N1C(=O)C2C3C=CC(C3)C2C1=O (centres undefined)	21*	·	1	0	-4	109
COc1ccc(OC)c(S(=O)(=O)Nc2ccc(O)c3ccccc23)c1	3	·	-2	-2	10	1.2*
CCn1c(SCC(=O)c2c(N)n(C)c(=O)n(C)c2=O)nc2sc(C)c(C)c2c1=O	-24	·	28	33*	5	95
CS(=O)(=O)c1sc2nc(-c3cccs3)cc(-c3ccccc3)c2c1N	14	77	-14	-24	4	92
Cc1cccc2cc(C#N)c(NCCNC(=O)NC3CCCCC3)nc12	2	100	5	-1	2	97
CCn1c(C)nc2cc(C(=O)n3cc(C(=O)c4cc(F)ccc4O)cn3)ccc21	-15	·	8	25*	20	85
CSc1ccccc1-n1nnnc1SCc1ccccc1	10	87	2	-4	-2	93
Cc1ccc(CNC(=O)c2cc3c(-c4ccc(Cl)cc4)nn(C)c3s2)o1	35	·	7	11	9	-17*
CC1CCCC(NC(=O)CCn2c(=O)oc3ccccc32)C1C (centres undefined)	4	92	-3	3	1	89
O=c1oc(-c2ccco2)nc2c1cnn2-c1ccccc1	8	76	2	-7	4	59
O=CN(Cc1ccco1)C1(C(=O)NC2CCCCC2)CCCCC1	33*	127	9	0	1	106
Cc1cc(=O)[nH]c(SCC(=O)c2ccc(C(C)C)cc2)n1	12	86	-5	57*	11	133
CCOc1cc2[nH]c(=O)n(CCCCC(=O)NC3CCCCC3)c(=O)c2cc1OCC	2	·	6	6	7	84
COC(=O)c1ccc(-c2sc3nc(N4CCOCC4)c4c(c3c2N)CC(C)(C)OC4)o1	·	34*	·	·	·	22
CCN(CC)c1ccc2c(C)c(-c3ccc(N)cc3)c(=O)oc2c1	18	88	-6	-49	-8	104
COc1cc(S(=O)(=O)N2CCN(C(=O)c3ccccc3F)CC2)c(OC)cc1NC(C)=O	6	83	7	1	3	84
N=c1n(CCO)c2ccccc2n1CCOc1ccc(Cl)cc1Cl	4	·	10	4	-1	2.4*
Cc1[nH]n(CCC#N)c(=O)c1CC(=O)N1CCN(c2ccccc2)CC1	3	·	7	9	8	104
CCCc1cc(C(=O)NCCc2ccccc2)no1	3	·	1	8	9	119
O=C(Nc1ccc2c(c1)OCO2)c1cnn2cccnc12	3	97	4	5	1	-21*
Cc1[nH]nc2c1C(C1CC=CCC1)C(C#N)=C(N)O2 (centres undefined)	-13	83	1	0	-4	-10*
N=c1c2c(-c3ccccc3)c(-c3ccccc3)n(Cc3ccccc3)c2ncn1CCCn1ccnc1	·	51	·	·	·	3.3*
COc1ccc(C2C(C(C)=O)=C(O)C(=O)N2CCN(C)C)cc1OC (centres undefined)	-5	90	-5	-14	-2	114
SMILES	FXIIa mix inh	SKBR3 24h inh	FXIa mix inh	C1s block	Cathepsin G inh	Her2 expr inh
O=C(Cn1nnc(-c2ccccc2NC(=O)C2CC2)n1)NC1CCCCC1	7	93	6	5	12	95
Cc1nn(Cc2ccccc2)c2sc(C(=O)N3CCN(Cc4ccc5c(c4)OCO5)CC3)cc12	2	·	-3	1	8	64
Cc1cc(C)nc(N2CCC(C(=O)Nc3nnc(C)s3)CC2)n1	-1	116	4	16	10	114
CCCn1cnc2c(c1=O)c1nc3ccccc3nc1n2CCC1=CCCCC1	-2	95	15	5	38	102
Cc1cc(-c2nnco2)c(C)n1-c1ccc(F)cc1	3	84	3	2	0	4.7*
O=C(Nc1nccs1)c1cnccn1	1	·	6	-3	-4	114
O=C(O)CCC(=O)Nc1nnc(C(F)(F)F)s1	3	40*	-2	-8	-7	105
c1ccc(CNC2=NCCC2)nc1	4	·	-14	-68	-14	-27*
COc1cc(-c2nnc(CSc3nc4ccccc4s3)o2)cc(OC)c1OC	2	·	3	13	11	87
O=C(Nc1ccccc1C(F)(F)F)N1CCCCCC1	3	·	15	3	-5	164
Cc1cc(C)c2cc(CN(CC3CCCO3)S(=O)(=O)c3ccc4c(c3)OCCO4)c(=O)[nH]c2c1 (centres undefined)	3	116	-11	-8	6	138
O=C(Cc1ccc(-c2ccccc2)cc1)NCCN1CCOCC1	3	117	9	24*	10	104
Cc1ccc(C2CC(C(F)F)n3ncc(C(=O)Nc4cnn(Cc5ccccc5C)c4)c3N2)cc1 (centres undefined)	7	32*	6	17	9	25
